Source: PubChem BioAssay (National Center for Advancing Translational Sciences (NCATS))
Compounds with a hit are over-represented: about 10% of the library has one in this group of screens.
ALDH1A1 block: blocks purified human ALDH1A1 activity | Potency, µM (highest dose often 75.3 µM), for the others: at the highest dose activity, negative = inhibition, usual class: inhibitors | actives 7.3% (n = 220,000) | AID 1030 | Purified ALDH1A1, NADH fluorescence, propionaldehyde substrate | P00352;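 note: potency is the fitted concentration of half-maximal effect; plate controls were no enzyme wells and a reference inhibitor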
Target sequence (P00352 whole entry, looked up): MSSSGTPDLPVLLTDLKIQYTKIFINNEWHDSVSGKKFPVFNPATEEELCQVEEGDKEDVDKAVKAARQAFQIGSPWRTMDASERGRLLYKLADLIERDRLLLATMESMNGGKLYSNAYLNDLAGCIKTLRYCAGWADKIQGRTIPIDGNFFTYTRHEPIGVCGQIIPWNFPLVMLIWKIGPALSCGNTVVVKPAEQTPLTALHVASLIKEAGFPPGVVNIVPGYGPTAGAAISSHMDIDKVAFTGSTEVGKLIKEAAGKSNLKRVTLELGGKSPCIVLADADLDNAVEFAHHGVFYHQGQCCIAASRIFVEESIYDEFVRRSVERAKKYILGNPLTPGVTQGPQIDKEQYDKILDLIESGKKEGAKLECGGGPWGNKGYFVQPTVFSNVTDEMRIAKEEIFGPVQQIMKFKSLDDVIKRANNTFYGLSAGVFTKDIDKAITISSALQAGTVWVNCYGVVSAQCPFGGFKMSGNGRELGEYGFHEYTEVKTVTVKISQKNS
LMNA splice mod: LMNA splicing modulation; AID 1487; Potency, µM (top dose mostly 46.1 µM), for the others: top-dose ratio change, negative = inhibition, usual class: inhibitors; HeLa LMNA splicing GFP/RFP minigene ratio, 48 h; actives 0.01% (n = 200,000); active = well fitted inhibition curve with a large enough effect in the signal ratio, with a control signal flat, not every such curve was filed as active; inconclusive = small, poorly fitted or top-dose-only effect, or effect the other way, or a change in a side signal; the % refers to the signal ratio; note: potency is the fitted concentration of half-maximal effect
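S3 HeLa cells stably expressing lamin A-EGFP splicing minigene plus DsRed2, 600 cells/well, 48 h compound exposure at 37C. Laser-scanning cytometry; analysed as GFP (500-530 nm)/RFP (575-640 nm) total intensity ratio; 0.5% DMSO vehicle.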
PNC assembly inh: inhibitors of perinucleolar compartment assembly; actives 3.1% (n = 140,000); AID 2417; PC3M PTB-GFP, PNC prevalence imaging, 16 h; active compounds read low; activity change (PNC), negative = inhibition, % at 10 µM;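 active = readout at or below -70, meaning at least 70% loss of cells showing the perinucleolar compartment, a nuclear body marking cancer cells; inconclusive = readout between -30 and a set limit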;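 note: plate controls were DMSO wells for no effect and camptothecin positive control wells for full effect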
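PC3M cells stably expressing PTB-GFP, 750–1000 cells/well, treated 16 h at 37 °C with compound (23 nl of library stock), in duplicate. After paraformaldehyde fixation and Hoechst stain, imaged at 20x; PNC prevalence scored by image analysis.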
ALOX12 inhib: inhibitors of human 12-lipoxygenase (ALOX12). P18054. purified 12-hLO, xylenol orange hydroperoxide absorbance. Potency, µM (doses to about 57.1 µM), for inactives: at the top dose activity change, negative = inhibition, hits mostly inhibitors. actives 0.12% (n = 150,000). AID 1452; active = well fitted inhibition curve with a large enough effect; inconclusive = small, poorly fitted or top-dose-only effect; note: potency is the fitted concentration of half-maximal effect; nearly all actives have a fitted effect of over 55% in size
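Purified human 12hLO (150 nM final) was preincubated with compounds for 15 min at room temperature in 25 mM Hepes pH 7.0, 0.01% Triton X-100, then reacted with 40 uM arachidonic acid for 30 min. Hydroperoxide was detected with ferrous iron/xylenol orange.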
HPGD inh: HPGD (human) dehydrogenase inhibition; Potency, µM, for the others: top-dose activity change, negative = inhibition, usual class: inhibitors; purified HPGD, NADH fluorescence kinetic, PGE2 substrate; AID 894; P15428; actives 4.3% (n = 150,000); note: potency is the fitted concentration of half-maximal effect
Target sequence (P15428 whole entry, looked up): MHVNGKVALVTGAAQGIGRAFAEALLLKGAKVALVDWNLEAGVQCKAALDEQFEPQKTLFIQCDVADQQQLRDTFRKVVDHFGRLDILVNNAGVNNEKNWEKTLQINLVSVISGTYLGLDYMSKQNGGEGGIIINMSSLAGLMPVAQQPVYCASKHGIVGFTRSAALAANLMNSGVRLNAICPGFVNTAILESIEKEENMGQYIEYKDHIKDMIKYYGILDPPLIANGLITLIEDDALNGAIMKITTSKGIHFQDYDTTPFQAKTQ
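20 nM HPGD preincubated 15 min at room temperature with compound in 50 mM Tris-HCl pH 8, 0.01% Tween 20. Started with 1 mM NAD+ and 30 uM prostaglandin E2; NADH fluorescence (360/450 nm) read 5 times over 30-s intervals, last minus first.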
Numbers without * were called inactive; u = inconclusive; x = not tested or not shown; [ ] = remark or other dose. Unless noted, calls come from the whole dose curve; as a rule, active = well fitted inhibition curve with a large enough effect (not every such curve was filed as active); inconclusive = small, poorly fitted or top-dose-only effect, or another doubt; inactive = no such curve, though single readings can be large or run the other way. Unless noted, % is set by controls: 0 for no effect and ±100 for the full control effect.

SMILES | ALDH1A1 block | LMNA splice mod | PNC assembly inh | ALOX12 inhib | HPGD inh
COc1ccc(-c2nc(-c3ccccc3)c(Nc3ccc4ccccc4c3)o2)cc1 | u | x | x | 0.3% | -7.7%
COc1ccc(-c2c(=O)n(OCc3ccccc3[N+](=O)[O-])c3ccccc3[n+]2[O-])c(OC)c1 | u | -12.1%[46 µM] | x | x | x
Fc1cccc(NC(=S)NNc2c3ccccc3nc3ccccc23)c1 | 3.16µM* | u | x | x | x
COc1ccc(CCNC(=O)CSc2ccc(-c3ccco3)nn2)cc1 | 3.16µM* | -2.7%[46 µM] | x | x | x
CCC(C)NC(=O)C(=O)NCc1ccccn1 (stereo unspecified) | 8.8% | -11.3%[46 µM] | x | x | x
NCCCNc1ccc([N+](=O)[O-])cc1C(F)(F)F | 0.0% | -2.3%[46 µM] | x | x | x
O=C(CSCc1cnn(-c2ccccc2)c1-n1cccc1)NCc1ccccn1 | 9.3% | 7.2%[46 µM] | x | x | x
Cc1cc(C)c(S(=O)(=O)Nc2cc(SCC(=O)O)c(O)c3ccccc23)cc1C | u | u | u | -8.3% | 1.12µM*
Cc1cc(C)n2nc(SCc3nnc(-c4ccccc4Br)o3)nc2n1 | 2.1% | x | x | x | x
CN1CCN(C=Nc2nc3ccccc3nc2N2CCCC2)CC1 | u | -8.7%[46 µM] | x | x | x
C/C(Cl)=C\Cn1c(N2CCCCCC2)nc2c1c(=O)n(C)c(=O)n2C | 3.55µM* | 7.5% | -15.6 | -3.8% | 4.4%
COc1ccc(OC)c(NC(=O)c2cc(S(=O)(=O)NCc3ccco3)ccc2F)c1 | 22.4µM* | 1.7% | -26.4 | -3.3% | u
CCCCNC(=O)c1cc(-c2ccc(OC)c(OC)c2)on1 | 11.4% | 6.5% | 14.8 | -1.9% | -17.9%
O=C(O)CCc1nn2cc(-c3ccccc3)nc2[nH]c1=O | u | -2.5% | -100.0* | 1.0% | u
NCC1O[C@@H](O[C@H]2C(O)C(O[C@@H]3C(O[C@H]4OC(CO)C(O)C(O)C4N)C(N)CC(N)[C@H]3O)O[C@@H]2CO)C(N)C(O)C1O (stereo partly specified) | 3.7% | x | x | 1.2% | 1.9%
Cc1nc2c(c(-c3ccccc3)c1C#N)C(=O)c1ccccc1-2 | u | 3.5%[0.0737 µM] | 113.7 | 6.0% | -5.9%
CCN(CC)S(=O)(=O)c1ccc(N2CCCCC2)c(NC(=O)/C=C/c2cc(OC)c(OC)c(OC)c2)c1 | 12.6µM* | u | u | -2.1% | -28.7%
CCOC(=O)C1=C(N)Oc2c(oc(CO)cc2=O)C1c1ccc(F)cc1 (stereo unspecified) | 5.1% | -0.5% | -100.0* | -2.6% | -11.9%
CCOCC(=O)Nc1nc2ccccc2s1 | 22.4µM* | -9.6% | -14.4 | -0.3% | -3.2%
CCCCNC(=S)N1CCN(C(c2ccccc2)c2ccccc2)CC1 | 28.2µM* | 9.7%[46 µM] | x | x | x
COC(=O)c1c(NC(=O)c2ccco2)sc(C(=O)N(C)C)c1C | u | -10.1% | -100.0* | 10.6% | u
CCCN(CCC)C(=O)Cn1c(SCc2cccc(F)c2)nc2cccnc21 | x | -5.4%[46 µM] | x | x | x
Cc1cc(=O)n(Cc2cccc(Br)c2)c2c1c(C)nn2-c1ccccc1 | x | 2.4%[46 µM] | x | x | x
COC(=O)Oc1ccc(/C=N/NC(=O)CSCc2ccccc2Br)cc1OC | 12.6µM* | -14.5% | u | -7.9% | -5.1%
COc1ccc(-n2ncc3c(NC4CCCC4)ncnc32)cc1 | x | -28.3%[46 µM] | x | x | x
SMILES | ALDH1A1 block | LMNA splice mod | PNC assembly inh | ALOX12 inhib | HPGD inh
CSc1ccccc1OC1CCN(Cc2ccccc2)CC1 | -1.7% | u | -109.1* | -5.0% | -13.2%
CN1CCN(C(=O)c2sc(=S)n(-c3ccccc3)c2N)CC1 | 3.16µM* | -13.3% | -96.8* | 0.0% | 7.94µM*
COc1cc(NC(=O)COC(=O)Cc2ccc(-c3ccccc3)cc2)cc(OC)c1 | u | u | -102.4* | -3.2% | -22.2%
Cc1cccc(-n2nnnc2SCC(=O)c2cc(C)n(Cc3ccco3)c2C)c1 | 17.8µM* | u | 8.1 | -7.9% | -7.5%
O=C(NC(C(=O)c1ccccc1)N1CCCCCC1)c1ccco1 (stereo unspecified) | 14.1µM* | -4.0% | u | 2.5% | -4.6%
Cc1ccc2cc(/C=N/Nc3nc4ccccc4[nH]3)c(Cl)nc2c1 | 14.3% | -10.4% | -87.9* | 3.2% | -15.0%
CC(=O)NCCNc1cc(-c2ccccc2C)ncn1 | 10.2% | 1.2% | x | x | x
COc1ccc(CCNC(=O)c2ccc3c(c2)N(Cc2ccccc2Cl)C(=O)c2ccccc2S3)cc1OC | x | -11.0%[46 µM] | x | x | x
COCCn1c(=O)c(-c2cccc(C#N)c2)nc2cnc(N(C)C)nc21 | -14.8% | 0.5% | x | x | x
Cc1cccc(NS(=O)(=O)c2ccc(C)c(C(=O)OCC(=O)Nc3cc(C)on3)c2)c1 | u | u | -100.2* | -5.1% | -16.5%
CCN(Cc1ccccc1)S(=O)(=O)c1ccc(F)c(C(=O)Nc2ccc(C(C)C)cc2)c1 | x | 1.1%[46 µM] | x | x | x
CC(C)(C)C(=O)NCC(c1ccc2c(c1)OCO2)N1CCOCC1 (stereo unspecified) | x | -7.0%[46 µM] | x | x | x
COc1ccccc1NC(c1cccnc1)c1ccc2cccnc2c1O (stereo unspecified) | 2.51µM* | u | 66.9 | -28.7% | -15.3%
Cn1c(=O)c2c(ncn2C[C@@H](O)CO)n(C)c1=O | -0.1%[20.9 µM] | u | x | 1.9%[25.6 µM] | -12.5%
Cc1ccc(OC(C)C(=O)NCC2(N3CCOCC3)CCCCC2)cc1C (stereo unspecified) | x | -2.0%[46 µM] | x | x | x
CC#CCN1c2ccccc2[C@]23C[C@@H](C(=O)OC)N(S(=O)(=O)c4ccc5c(c4)OCCN5C)C2=NC(C(=O)OC)=C(C(=O)OC)[C@H]13 | -6.2%[13.5 µM] | 5.6%[9.22 µM] | x | -1.6%[11.4 µM] | -0.7%
S=C(NCCc1c[nH]c2ccccc12)NC1CC1 | 2.7% | -3.5%[46 µM] | x | x | x
COc1ccc(CC(=O)N2CCCc3ccccc32)cc1OC | u | u | -21.3 | -2.8% | -4.1%
c1ccc2cc(NCNc3ccc4ccccc4c3)ccc2c1 | u | x | x | 1.4%[11.4 µM] | -15.6%
CC(=O)N1CCC2(CC1)CCN(C(=O)Nc1cccc(C#N)c1)CC2 | -2.8% | x | x | 2.5% | -1.0%
CC1CCc2c(sc(NC(=O)Cn3nc(C(F)(F)F)c4c3CCCCC4)c2C#N)C1 (stereo unspecified) | 25.1µM* | u | 31.7 | -1.0% | 35.5µM*
COc1ccc(C(=O)N/N=C(\C)c2ccc3c(c2)C2C=CCC2C(c2ccccc2)N3)cc1 (stereo unspecified) | 11.2µM* | -22.3% | -1.0 | u | -23.2%
COc1ccc(C(=O)N2CCC3(CCN(Cc4cc(C(F)(F)F)cc(C(F)(F)F)c4)CC3)CC2)cc1 | 1.0% | x | x | 2.1% | -14.5%
COc1cc(C(=O)O/N=C2\C=CC(=O)C(C)=C2)cc(OC)c1OC | 14.1µM* | u | 112.3 | -7.5% | -14.8%
COc1cccc(-n2ccnc2SCC(=O)Nc2ccc(Cl)c(Cl)c2)c1 | x | 9.2%[46 µM] | x | x | x
O=C(c1cccs1)N1CCc2ccccc21 | 4.7% | 22.7% | u | -5.6% | -6.7%
O=C(NC1(C(F)(F)F)C(=O)Nc2c1c(=O)[nH]c(=O)n2-c1ccccc1)c1ccccc1Cl (stereo unspecified) | x | 15.3%[46 µM] | x | x | x
O=C(c1ccc(CN2CCc3ccccc3C2)cc1)N1CCCCC1 | u | 2.9% | -16.4 | -2.3% | 2.51µM*
Cc1ccc(S(=O)(=O)NC2c3cccc4cccc(c34)C2Sc2n[nH]c(N)n2)cc1 (stereo unspecified) | 3.98µM* | -0.2% | -24.0 | -4.3% | -14.2%
c1coc(CN(Cc2cccs2)Cc2nnnn2C2CCCCC2)c1 | u | 2.3% | -100.0* | -11.1% | -16.2%
